Source: the supplement of paper PMC11732987, “Enantioselective OTUD7B fragment discovery through chemoproteomics screening and high-throughput optimisation” (Communications Chemistry, 2025)

Assays:
Assay in all cases: log2 ratio of Biotin-Ahx-Ub-VS probe labelling (fragment/DMSO); higher = less target engagement (more negative = stronger competition), active = hit call of the paper (q ≤ 0.05, log2 ratio ≤ -1)
Settings in all cases: compound concentration: 200 uM; treatment time: 3 h
[1] = target: T1, USP19 (UniProt O94966)
T1 sequence (whole entry): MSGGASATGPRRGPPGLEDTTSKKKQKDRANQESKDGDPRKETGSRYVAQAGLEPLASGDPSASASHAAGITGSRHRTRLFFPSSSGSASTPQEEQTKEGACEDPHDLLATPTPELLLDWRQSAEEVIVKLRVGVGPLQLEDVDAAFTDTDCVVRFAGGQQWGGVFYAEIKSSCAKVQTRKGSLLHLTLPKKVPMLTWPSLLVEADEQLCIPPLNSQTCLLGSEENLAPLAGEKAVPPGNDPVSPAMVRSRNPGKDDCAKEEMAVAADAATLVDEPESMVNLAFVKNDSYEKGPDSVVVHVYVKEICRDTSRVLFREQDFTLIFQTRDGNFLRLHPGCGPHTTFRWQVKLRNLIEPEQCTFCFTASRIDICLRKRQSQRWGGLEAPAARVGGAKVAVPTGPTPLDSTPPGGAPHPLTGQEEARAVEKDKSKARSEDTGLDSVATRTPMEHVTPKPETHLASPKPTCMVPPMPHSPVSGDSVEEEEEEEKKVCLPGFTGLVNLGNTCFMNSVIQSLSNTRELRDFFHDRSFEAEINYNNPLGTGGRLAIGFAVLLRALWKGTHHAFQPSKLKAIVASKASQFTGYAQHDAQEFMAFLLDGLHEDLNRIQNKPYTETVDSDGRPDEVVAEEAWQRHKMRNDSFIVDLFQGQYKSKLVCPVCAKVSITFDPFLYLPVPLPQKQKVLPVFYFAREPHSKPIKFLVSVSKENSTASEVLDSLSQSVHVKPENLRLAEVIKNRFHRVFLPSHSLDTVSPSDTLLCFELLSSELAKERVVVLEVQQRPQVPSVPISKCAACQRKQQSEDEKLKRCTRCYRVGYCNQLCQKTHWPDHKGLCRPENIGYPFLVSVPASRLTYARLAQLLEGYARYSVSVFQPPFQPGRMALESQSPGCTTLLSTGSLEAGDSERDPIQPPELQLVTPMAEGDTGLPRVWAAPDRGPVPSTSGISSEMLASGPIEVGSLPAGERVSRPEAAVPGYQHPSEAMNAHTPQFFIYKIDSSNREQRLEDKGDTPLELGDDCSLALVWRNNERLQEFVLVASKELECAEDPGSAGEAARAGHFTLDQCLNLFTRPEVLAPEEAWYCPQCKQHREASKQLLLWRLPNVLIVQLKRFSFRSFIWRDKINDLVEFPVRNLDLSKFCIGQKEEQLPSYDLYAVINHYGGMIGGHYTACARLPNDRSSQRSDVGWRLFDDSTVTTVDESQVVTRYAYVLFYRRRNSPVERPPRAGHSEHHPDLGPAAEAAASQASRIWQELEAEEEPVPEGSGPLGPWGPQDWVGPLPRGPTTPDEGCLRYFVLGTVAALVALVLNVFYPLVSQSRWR
Summary of the method: (§1)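 Triplicate samples of HEK293T lysate, 495 µg each, received fragment at 200 µM or vehicle for 3 h, followed by Biotin-Ahx-Ub-VS (0.5 µM final) for 1 h. After NeutrAvidin enrichment of labelled DUBs and LysC/trypsin digestion, peptides were run by diaPASEF LC-MS/MS. The values are average log2 fragment/vehicle ratios from global-median-normalised Spectronaut label-free quantities, tested by unpaired t-test on proteins having ≥2 unique peptides.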

[2] = target: T2, USP22 (UniProt Q9UPT9)
T2 sequence (whole entry): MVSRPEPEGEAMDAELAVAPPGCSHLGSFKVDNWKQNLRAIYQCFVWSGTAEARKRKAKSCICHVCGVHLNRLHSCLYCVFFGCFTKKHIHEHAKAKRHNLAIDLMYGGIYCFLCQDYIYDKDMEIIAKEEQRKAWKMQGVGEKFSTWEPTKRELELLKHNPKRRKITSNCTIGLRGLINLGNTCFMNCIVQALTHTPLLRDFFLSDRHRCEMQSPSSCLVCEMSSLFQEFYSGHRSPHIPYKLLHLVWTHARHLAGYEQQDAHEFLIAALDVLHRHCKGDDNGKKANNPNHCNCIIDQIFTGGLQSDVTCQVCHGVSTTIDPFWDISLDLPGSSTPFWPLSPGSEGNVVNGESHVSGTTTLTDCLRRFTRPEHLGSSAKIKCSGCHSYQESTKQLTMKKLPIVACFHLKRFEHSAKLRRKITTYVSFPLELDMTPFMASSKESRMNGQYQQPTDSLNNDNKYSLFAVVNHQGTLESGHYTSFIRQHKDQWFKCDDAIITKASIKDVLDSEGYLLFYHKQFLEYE
Summary of the method: as §1

[3] = target: USP24 (UniProt Q9UPU5)
Chain of USP24 (Q9UPU5 whole entry): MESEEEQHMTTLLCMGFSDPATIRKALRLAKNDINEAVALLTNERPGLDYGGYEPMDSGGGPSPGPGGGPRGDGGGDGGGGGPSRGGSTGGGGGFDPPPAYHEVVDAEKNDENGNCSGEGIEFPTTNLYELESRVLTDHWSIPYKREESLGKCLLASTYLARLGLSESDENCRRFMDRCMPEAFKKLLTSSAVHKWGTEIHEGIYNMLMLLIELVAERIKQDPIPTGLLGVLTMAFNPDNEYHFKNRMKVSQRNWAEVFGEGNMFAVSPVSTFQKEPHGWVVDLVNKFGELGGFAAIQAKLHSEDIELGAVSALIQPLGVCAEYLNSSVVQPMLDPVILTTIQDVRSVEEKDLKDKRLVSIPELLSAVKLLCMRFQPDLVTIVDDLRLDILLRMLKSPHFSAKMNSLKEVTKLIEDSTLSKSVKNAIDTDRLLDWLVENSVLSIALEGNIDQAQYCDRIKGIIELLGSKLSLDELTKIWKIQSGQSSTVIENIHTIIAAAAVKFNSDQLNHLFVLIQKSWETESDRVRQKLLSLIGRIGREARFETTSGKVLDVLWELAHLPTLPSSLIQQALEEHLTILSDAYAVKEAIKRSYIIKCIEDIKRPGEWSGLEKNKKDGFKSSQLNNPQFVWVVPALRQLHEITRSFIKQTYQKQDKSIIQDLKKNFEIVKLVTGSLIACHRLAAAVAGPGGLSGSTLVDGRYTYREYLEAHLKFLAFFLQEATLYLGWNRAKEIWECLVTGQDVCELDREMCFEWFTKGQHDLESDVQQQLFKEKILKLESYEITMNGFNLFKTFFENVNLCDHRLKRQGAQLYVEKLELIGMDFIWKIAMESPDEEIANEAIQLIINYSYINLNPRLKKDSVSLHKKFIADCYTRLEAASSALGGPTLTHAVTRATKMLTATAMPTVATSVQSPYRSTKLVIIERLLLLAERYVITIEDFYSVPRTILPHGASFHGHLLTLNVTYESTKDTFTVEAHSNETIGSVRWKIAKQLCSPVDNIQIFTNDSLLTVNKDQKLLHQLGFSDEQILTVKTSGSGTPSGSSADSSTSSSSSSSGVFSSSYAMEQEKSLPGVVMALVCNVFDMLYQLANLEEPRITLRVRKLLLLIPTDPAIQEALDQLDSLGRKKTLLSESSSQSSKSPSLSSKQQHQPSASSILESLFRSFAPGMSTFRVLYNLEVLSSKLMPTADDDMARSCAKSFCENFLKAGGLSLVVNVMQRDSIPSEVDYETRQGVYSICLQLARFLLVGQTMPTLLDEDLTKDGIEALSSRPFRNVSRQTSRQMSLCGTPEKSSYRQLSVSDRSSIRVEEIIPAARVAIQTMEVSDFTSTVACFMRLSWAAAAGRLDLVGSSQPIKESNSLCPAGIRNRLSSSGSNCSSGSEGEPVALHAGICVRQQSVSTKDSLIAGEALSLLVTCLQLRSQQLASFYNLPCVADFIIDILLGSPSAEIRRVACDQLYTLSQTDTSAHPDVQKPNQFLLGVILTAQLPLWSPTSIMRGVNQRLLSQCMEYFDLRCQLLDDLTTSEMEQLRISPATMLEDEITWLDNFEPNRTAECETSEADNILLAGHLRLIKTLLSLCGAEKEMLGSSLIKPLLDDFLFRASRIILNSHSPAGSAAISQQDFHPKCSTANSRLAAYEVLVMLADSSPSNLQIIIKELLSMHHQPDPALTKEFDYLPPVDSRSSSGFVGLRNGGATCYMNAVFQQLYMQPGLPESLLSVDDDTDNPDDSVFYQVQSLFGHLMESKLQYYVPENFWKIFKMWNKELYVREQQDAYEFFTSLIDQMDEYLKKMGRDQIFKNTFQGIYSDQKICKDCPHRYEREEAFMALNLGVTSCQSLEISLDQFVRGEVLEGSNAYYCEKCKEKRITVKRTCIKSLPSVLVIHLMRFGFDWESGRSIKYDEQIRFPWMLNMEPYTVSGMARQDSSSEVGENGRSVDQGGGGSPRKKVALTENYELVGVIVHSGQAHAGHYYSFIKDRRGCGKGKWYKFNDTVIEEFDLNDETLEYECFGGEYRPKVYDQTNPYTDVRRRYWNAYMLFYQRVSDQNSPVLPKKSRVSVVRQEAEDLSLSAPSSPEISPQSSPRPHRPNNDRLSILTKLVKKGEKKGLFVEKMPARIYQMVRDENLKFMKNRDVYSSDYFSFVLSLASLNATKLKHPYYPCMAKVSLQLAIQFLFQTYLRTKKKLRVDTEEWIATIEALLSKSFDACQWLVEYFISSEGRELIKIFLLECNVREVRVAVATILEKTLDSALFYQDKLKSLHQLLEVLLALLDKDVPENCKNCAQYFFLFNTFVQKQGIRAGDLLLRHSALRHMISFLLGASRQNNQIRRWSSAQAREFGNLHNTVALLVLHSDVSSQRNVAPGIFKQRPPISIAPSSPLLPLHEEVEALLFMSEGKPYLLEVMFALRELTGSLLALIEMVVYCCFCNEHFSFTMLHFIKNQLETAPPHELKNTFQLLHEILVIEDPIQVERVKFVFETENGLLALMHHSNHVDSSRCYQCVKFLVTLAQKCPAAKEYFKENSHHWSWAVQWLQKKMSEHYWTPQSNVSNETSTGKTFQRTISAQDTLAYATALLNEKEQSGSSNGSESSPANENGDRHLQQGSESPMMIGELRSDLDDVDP
Summary of the method: as §1

[4] = target: T3, USP25 (UniProt Q9UHP3)
T3 sequence (whole entry): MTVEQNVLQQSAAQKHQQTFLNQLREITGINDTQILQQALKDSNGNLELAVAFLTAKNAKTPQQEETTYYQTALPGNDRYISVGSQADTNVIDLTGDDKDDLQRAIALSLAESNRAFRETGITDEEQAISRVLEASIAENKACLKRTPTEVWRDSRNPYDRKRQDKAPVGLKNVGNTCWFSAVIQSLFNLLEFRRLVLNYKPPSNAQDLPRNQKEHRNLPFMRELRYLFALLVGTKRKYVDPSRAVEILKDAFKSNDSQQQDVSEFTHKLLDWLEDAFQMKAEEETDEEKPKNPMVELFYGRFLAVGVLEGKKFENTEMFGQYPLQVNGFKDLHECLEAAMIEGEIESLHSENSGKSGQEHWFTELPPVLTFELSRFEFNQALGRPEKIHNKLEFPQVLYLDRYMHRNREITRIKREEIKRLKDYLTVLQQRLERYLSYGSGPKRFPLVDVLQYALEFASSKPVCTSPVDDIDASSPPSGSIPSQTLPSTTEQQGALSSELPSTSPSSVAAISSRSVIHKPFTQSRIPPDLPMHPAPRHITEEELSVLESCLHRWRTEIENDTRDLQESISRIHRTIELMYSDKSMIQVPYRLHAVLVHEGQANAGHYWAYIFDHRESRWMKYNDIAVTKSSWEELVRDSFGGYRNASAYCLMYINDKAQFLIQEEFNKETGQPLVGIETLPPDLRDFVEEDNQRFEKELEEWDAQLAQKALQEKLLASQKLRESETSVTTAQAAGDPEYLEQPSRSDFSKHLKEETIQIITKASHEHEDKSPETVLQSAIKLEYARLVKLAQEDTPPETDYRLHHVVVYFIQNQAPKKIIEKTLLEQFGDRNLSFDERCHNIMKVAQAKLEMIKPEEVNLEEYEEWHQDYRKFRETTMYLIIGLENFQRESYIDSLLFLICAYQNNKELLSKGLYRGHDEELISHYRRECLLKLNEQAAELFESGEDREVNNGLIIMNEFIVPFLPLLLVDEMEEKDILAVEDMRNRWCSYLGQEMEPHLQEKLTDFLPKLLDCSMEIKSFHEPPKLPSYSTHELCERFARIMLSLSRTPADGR
Summary of the method: as §1

[5] = target: T4, USP28 (UniProt Q96RU2)
T4 sequence (whole entry): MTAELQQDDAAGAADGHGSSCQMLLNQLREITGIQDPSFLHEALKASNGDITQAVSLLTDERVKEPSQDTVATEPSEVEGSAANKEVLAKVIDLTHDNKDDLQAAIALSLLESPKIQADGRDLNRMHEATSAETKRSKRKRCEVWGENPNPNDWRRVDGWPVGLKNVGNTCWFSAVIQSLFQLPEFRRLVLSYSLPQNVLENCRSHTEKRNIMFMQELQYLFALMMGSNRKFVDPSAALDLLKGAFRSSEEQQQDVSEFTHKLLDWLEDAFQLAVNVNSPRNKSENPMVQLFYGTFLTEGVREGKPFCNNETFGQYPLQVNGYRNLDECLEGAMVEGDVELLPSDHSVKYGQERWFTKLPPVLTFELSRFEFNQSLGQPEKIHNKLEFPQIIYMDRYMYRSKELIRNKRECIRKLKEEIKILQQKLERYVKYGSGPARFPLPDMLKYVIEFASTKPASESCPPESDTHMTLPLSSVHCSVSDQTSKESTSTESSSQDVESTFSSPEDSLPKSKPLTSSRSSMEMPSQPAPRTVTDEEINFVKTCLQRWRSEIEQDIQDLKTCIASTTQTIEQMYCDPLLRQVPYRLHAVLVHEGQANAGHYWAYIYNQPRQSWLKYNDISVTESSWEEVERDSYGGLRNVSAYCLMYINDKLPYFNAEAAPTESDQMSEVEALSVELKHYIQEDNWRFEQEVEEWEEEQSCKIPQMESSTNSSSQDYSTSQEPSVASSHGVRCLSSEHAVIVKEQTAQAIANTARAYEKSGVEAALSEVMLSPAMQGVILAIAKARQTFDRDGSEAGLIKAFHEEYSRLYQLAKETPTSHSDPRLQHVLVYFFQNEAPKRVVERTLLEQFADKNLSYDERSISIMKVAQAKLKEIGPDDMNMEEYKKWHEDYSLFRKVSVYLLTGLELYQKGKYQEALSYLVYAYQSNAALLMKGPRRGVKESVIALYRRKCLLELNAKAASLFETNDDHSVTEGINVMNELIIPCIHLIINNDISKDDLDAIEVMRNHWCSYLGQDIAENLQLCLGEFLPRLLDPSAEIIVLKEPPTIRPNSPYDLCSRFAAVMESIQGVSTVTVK
Summary of the method: as §1

Measured: log2 ratio of Biotin-Ahx-Ub-VS probe labelling

Cc1ncsc1CCNC(=O)CCl
inactive: [1] 0.249 | [2] 0.314 | [3] 0.197 | [4] -0.144 | [5] 0.0198
